PubChem BioAssay (NCATS)
Results filed as inconclusive are left out. Entries that show only a call come without a potency. Active and inactive are the calls of the source. The call rests on the fitted dose curve; in most records, active means well fitted inhibition curve with a large enough effect; inconclusive means small, poorly fitted or top-dose-only effect; inactive means flat fitted curve, though single readings scatter.

These molecules were tested against Voltage-gated inwardly rectifying potassium channel KCNH2 (Homo sapiens) (UniProt Q12809) (assay: qHTS Assay for Small Molecule Inhibitors of the Human hERG Channel Activity (AID 588834;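 further: lower thallium flux fluorescence means stronger hERG block; nearly all actives have a fitted effect of over 50% in size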)). Conditions: U2OS BacMam hERG, FluxOR thallium flux fluorescence; series mostly up to 46.1 µM.
Method in brief: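 Concentration-response qHTS measuring drop in thallium-sensitive dye signal. U2OS cells carrying BacMam hERG; compound exposure ~10 min, then stimulation buffer and 2 min read at 1 sec intervals.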
Potency means the concentration at half of the fitted maximal effect.

Sequence of Voltage-gated inwardly rectifying potassium channel KCNH2 (Homo sapiens) (Q12809 whole entry, looked up): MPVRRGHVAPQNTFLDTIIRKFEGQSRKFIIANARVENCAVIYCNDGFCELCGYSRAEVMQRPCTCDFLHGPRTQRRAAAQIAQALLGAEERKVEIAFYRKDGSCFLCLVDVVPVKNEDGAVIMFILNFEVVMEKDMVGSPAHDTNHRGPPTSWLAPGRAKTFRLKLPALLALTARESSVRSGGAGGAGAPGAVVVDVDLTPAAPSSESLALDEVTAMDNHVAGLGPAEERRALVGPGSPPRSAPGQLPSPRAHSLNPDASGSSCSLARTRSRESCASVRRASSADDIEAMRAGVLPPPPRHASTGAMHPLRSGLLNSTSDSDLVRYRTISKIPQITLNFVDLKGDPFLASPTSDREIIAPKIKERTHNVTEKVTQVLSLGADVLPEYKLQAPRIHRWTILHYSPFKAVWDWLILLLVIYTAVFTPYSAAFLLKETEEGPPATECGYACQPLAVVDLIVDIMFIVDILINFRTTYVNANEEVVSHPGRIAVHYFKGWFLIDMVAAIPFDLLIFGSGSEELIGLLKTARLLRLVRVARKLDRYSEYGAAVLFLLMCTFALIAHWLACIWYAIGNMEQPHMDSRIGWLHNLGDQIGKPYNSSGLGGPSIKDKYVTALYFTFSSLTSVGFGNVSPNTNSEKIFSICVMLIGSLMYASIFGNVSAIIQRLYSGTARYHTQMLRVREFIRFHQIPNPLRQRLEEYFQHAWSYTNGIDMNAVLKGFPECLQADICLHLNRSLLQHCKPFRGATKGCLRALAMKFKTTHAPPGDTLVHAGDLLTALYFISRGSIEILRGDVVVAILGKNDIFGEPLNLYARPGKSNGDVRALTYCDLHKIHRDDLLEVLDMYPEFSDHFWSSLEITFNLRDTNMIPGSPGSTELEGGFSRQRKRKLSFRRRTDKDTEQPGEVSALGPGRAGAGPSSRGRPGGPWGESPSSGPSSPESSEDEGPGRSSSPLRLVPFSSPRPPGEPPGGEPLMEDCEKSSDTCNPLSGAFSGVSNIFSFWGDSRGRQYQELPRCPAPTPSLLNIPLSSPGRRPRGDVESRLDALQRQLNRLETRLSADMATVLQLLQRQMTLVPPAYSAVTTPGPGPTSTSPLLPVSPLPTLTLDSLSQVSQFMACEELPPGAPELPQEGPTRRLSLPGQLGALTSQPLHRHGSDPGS

**Q.** Which Potency does the source give for `CC12C(=O)OC(=O)C1(C)C1CCC2O1` (stereo unspecified) here?
**A.** inactive

**Q.** `COc1cc2c(CCNC(C)=O)c[nH]c2cc1Cl` was tested. Which Potency did it give?
**A.** inactive

**Q.** How did the Potency turn out when `Oc1cc(O)cc(/C=C/c2ccc(O)c(O)c2)c1` was run?
**A.** inactive

**Q.** Which Potency does the source give for `C[N+](C)(C)CCOP(=O)(O)OP(=O)([O-])OC[C@H]1O[C@@H](n2ccc(N)nc2=O)[C@H](O)[C@@H]1O` here?
**A.** inactive

**Q.** With `O=C(Nc1ccc(C(=O)O)c(O)c1)c1ccccc1` as the molecule, how does the Potency read?
**A.** inactive

**Q.** `CC(=O)O[C@H]1C[C@@]2(C)[C@@H](C[C@@H](O)[C@H]3[C@@]4(C)CC[C@@H](O)[C@@H](C)[C@@H]4CC[C@@]32C)/C1=C(\CCC=C(C)C)C(=O)O` was tested. Which Potency did it give?
**A.** inactive

**Q.** For `OCC1O[C@H](O)C(Cl)C(O)C1O` (stereo partly specified), which Potency is on record?
**A.** inactive

**Q.** `COc1cc(OC)c(/C=C2/C(=O)Nc3ccccc32)c(OC)c1` was tested. Which Potency did it give?
**A.** inactive

**Q.** `NC(N)=NC(=O)c1nc(Cl)c(N2CCCCCC2)nc1N` was tested. Which Potency did it give?
**A.** 8.91 µM (active)

**Q.** Which Potency does the source give for `CN1CCc2ccccc2Cc2[nH]c3ccccc3c2CC1` here?
**A.** 8.91 µM (active)

**Q.** For `N[C@@H](CC(=O)O)C(=O)O`, which Potency is on record?
**A.** inactive

**Q.** With `CC(C(=O)O)c1ccc(C(=O)c2cccs2)cc1` (stereo unspecified) as the molecule, how does the Potency read?
**A.** inactive

**Q.** For `Cc1ccc(C(=O)O[C@H](C(=O)O)[C@@H](OC(=O)c2ccc(C)cc2)C(=O)O)cc1` (tested in a mixture with another compound), which Potency is on record?
**A.** inactive

**Q.** Which Potency does the source give for `COc1cccc2c1C(=O)c1c(O)c3c(c(O)c1C2=O)C[C@@](O)(C(=O)CO)C[C@@H]3O[C@H]1C[C@H](N)[C@H](O[C@@H]2CCCCO2)[C@H](C)O1` here?
**A.** inactive

**Q.** For `O=C(O)CC[C@@H](C(=O)O)N1C(=O)c2ccccc2C1=O`, which Potency is on record?
**A.** inactive

**Q.** Which Potency does the source give for `C#CC1(O)CC[C@H]2[C@@H]3CCC4=CCCC[C@@H]4[C@H]3CC[C@@]21C` (stereo partly specified) here?
**A.** inactive

**Q.** `OC[C@H]1O[C@@H](n2cnc3c(NC4CCCCC4)ncnc32)[C@H](O)[C@@H]1O` was tested. Which Potency did it give?
**A.** inactive

**Q.** Which Potency does the source give for `O=C(O)c1cc([N+](=O)[O-])ccc1NCCCc1ccccc1` here?
**A.** inactive

**Q.** With `O=c1[nH]c2cc(Cl)c(Cl)cc2[nH]c1=O` as the molecule, how does the Potency read?
**A.** inactive

**Q.** Which Potency does the source give for `Cc1ccc(C(=O)c2ccc(CC(=O)O)n2C)cc1` here?
**A.** inactive

**Q.** How did the Potency turn out when `Ic1ccc(N2CCN(Cc3c[nH]c4ncccc34)CC2)cc1` was run?
**A.** 1.12 µM (active)

**Q.** For `Cc1nc2ccccc2n1Cc1ccc(Cl)cc1`, which Potency is on record?
**A.** inactive

**Q.** With `COc1ccccc1N1CCN(CCCCNS(=O)(=O)c2cccc3c(N(C)C)cccc23)CC1` as the molecule, how does the Potency read?
**A.** 1.41 µM (active)

**Q.** `O=C1O/C(=C/Br)CCC1c1cccc2ccccc12` (stereo unspecified) was tested. Which Potency did it give?
**A.** 5.62 µM (active)

**Q.** For `C=C/C(C)=C/[C@@]1(C)SC(=O)C(C)=C1O`, which Potency is on record?
**A.** inactive

**Q.** Which Potency does the source give for `Cc1onc(-c2c(F)cccc2Cl)c1C(=O)N[C@@H]1C(=O)N2[C@@H]1SC(C)(C)[C@@H]2C(=O)O` here?
**A.** inactive
